# High-throughput results deposited in PubChem by National Center for Advancing Translational Sciences (NCATS).
# S2 tox – Viability Counterscreen for Primary qHTS for Inhibitors of ATXN expression; S2 cells (HEK-293 line with an ATXN2-luciferase reporter) viability, CellTiter-Fluor protease fluorescence, 24 h; Potency, µM (top dose mostly 56.7 µM), most hits filed as cytotoxic; 0.49% of 400,000 active; AID 651635, 2014; further: nearly all actives have a fitted effect of over 40% in size
# KB-3-1 tox – qHTS assay for MDR1-selective chemotherapeutics: Primary screen using the parental adenocarcinoma cell KB-3-1. KB-3-1 viability, CellTiter-Glo ATP luminescence, 72 h. 1.4% of 400,000 active. Potency, µM (top dose mostly 46.1 µM), hits mostly cytotoxic. AID 1347075, 2019; further: on the % scale 0 is the no-effect control and ±100 the full control effect; nearly all actives have a fitted effect of over 60% in size
#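 Parental KB-3-1 adenocarcinoma cells in phenol-red-free DMEM with 10% FBS were pin-treated with compounds at several concentrations, incubated 72 h at 37 °C, and viability read by CellTiter-Glo luminescence; concentration-effect curves were fitted after normalization.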
# KB-V1 MDR tox – qHTS assay for MDR1-selective chemotherapeutics: Primary screen using the drug-selected MDR subline cells KB-V1. KB-V1 MDR cells viability, CellTiter-Glo, 72 h. Potency, µM (titrated, usually from 46.1 µM), most hits filed as cytotoxic. 3.4% of 400,000 active. AID 1347076, 2019; further: on the % scale 0 is the no-effect control and ±100 the full control effect; nearly all actives have a fitted effect of over 60% in size
#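 Potencies derive from concentration-effect curves fitted to normalized luminescence (CellTiter-Glo) of KB-V1 cells treated for 72 h at 37 degrees C in phenol-red-free DMEM containing 10% FBS.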
# HT1080-NT tox – qHTS for induction of synthetic lethality in tumor cells producing 2HG: qHTS for the HT-1080-NT fibrosarcoma cell line | HT-1080-NT fibrosarcoma viability, CellTiter-Glo ATP luminescence, 48 h | Potency, µM (top dose mostly 46.1 µM), without a hit: at the top dose activity, negative = less viability, actives largely listed as cytotoxic | 1.6% of 360,000 active | AID 686970, 2013;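 further: NT is the 2HG producing partner of a matched IDH1 knockdown line; 0% = DMSO-treated cells and -100% = media-only wells without cells; nearly all actives have a fitted effect of over 55% in size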
#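 A 48-hour cytotoxicity screen used HT-1080-NT cells plated 2 hours before compound delivery. ATP-based CellTiter-Glo luminescence measured viability, normalized to DMSO and no-cell controls.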
# HT1080 IDH1KD tx – qHTS for induction of synthetic lethality in tumor cells producing 2HG: qHTS for the HT-1080-IDH1KD cell line; 2% of 360,000 active; Potency, µM (highest dose often 46.1 µM), for the others: top-dose activity, negative = toxicity, most hits filed as cytotoxic; HT-1080 IDH1 knockdown viability, ATP luminescence, 48 h;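 further: 0% = DMSO wells and -100% = cell-free medium wells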
#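 After a 2 h attachment period, IDH1KD HT-1080 cells took pin-transferred compound for 48 h at 37 °C; ATP-based luminescence after 10 min room-temperature reagent incubation reported viability.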
# ATXN2 expr inh – Primary qHTS for Inhibitors of ATXN expression; HEK-293 ATXN2-luciferase reporter, luminescence, 24 h; Potency, µM (highest dose often 57 µM), for inactives: top-dose activity change, negative = inhibition, actives largely listed as inhibitors; 0.72% of 360,000 active; further: on the % scale 0 is the no-effect control and ±100 the full control effect; nearly all actives have a fitted effect of over 55% in size
#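 ATXN2-luciferase reporter cells (luciferase flanked by upstream and downstream ATXN2 gene portions) were treated 24 h at 37 °C with compounds at up to 57 uM. SteadyGlo luminescence gave expression; GF-AFC fluorescence gave viability.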
# The depositor's hits bear a star; i = inactive; ? = inconclusive; nt = not tested or not shown. This is a sample that favours compounds with a hit; in the whole collection about 6.2% have one here. The call rests on the fitted dose curve; in most records, active means well fitted curve in the direction sought with a large enough effect; inconclusive means small, poorly fitted or top-dose-only effect, or another doubt; inactive means no such curve, though single readings can be large; an effect the other way counts as inactive or inconclusive. Potency means the concentration at half of the fitted maximal effect.
SMILES,S2 tox,KB-3-1 tox,KB-V1 MDR tox,HT1080-NT tox,HT1080 IDH1KD tx,ATXN2 expr inh
O=C(Nc1ccc2ccccc2c1)c1cn(-c2ccccc2)nc1-c1cccs1,i,i,18µM*,?,-18%,5%
CCOC(=O)c1ccc(Nc2nc(=O)c3cccnc3s2)cc1,i,i,6.5µM*,?,2.2µM*,108%
C=CCn1c(C)c(/C=C/c2cc[n+](C)cc2)c2ccccc21,i,2.3µM*,i,-7%,?,?
COc1ccc(-c2oc3ncn4nc(COc5cccc(C)c5C)nc4c3c2-c2ccc(OC)cc2)cc1,i,i,i,nt,nt,-1%
COc1ccc2oc(=Nc3cc(F)ccc3F)c(C(N)=O)cc2c1,i,7.3µM*,?,?,?,-30%
CC(C)(C)NC(=O)c1ccc2c(c1)N(CC(=O)N1CCN(c3ccc(F)cc3)CC1)C(=O)C(C)(C)O2,i,i,3.7µM*,9%,4%,3%
O=C(Cn1c(=O)n2nc(-c3cccc(F)c3)nc2c2ccccc21)N1CCN(c2ccccc2F)CC1,i,i,i,nt,nt,9%
COc1ccc(-c2nnc(SCC(=O)Nc3ccc(F)cc3)s2)cc1,i,i,i,nt,nt,3%
COc1ccc(CCN2C(=O)CN(Cc3ccccc3)CC2=O)cc1OC,i,i,6.5µM*,17%,10%,17%
COC(=O)N/N=C/c1ccc(-c2cc(Cl)ccc2Cl)o1,i,?,21µM*,-2%,2%,-5%
CC(Oc1ccc(Cl)cc1Cl)C(=O)NNC(=O)c1ccncc1 (stereo not drawn),i,i,i,?,-7%,5%
Cc1noc(C)c1NC(=O)N(C)C[C@H]1Oc2ccc(NC(=O)C3CC3)cc2C(=O)N([C@H](C)CO)C[C@@H]1C,?,i,i,14%,7%,7%
COc1ccc(C2CC(c3ccc4ccccc4c3)=NN2C(=O)CNC2CCCCC2)cc1 (stereo not drawn),nt,i,?,23µM*,?,nt
O=c1cnnc(N/N=C/c2ccccn2)[nH]1,?,?,i,?,1.3µM*,1.8µM*
Cc1nc(-c2cccc(NC(=O)Nc3ccc([N+](=O)[O-])cc3)c2)no1,i,?,i,nt,nt,13µM*
COc1ccccc1N1CCN(C(c2ccccc2)c2nnnn2Cc2ccccc2)CC1 (stereo not drawn),nt,?,i,nt,nt,nt
Cc1nn(CC(=O)NCc2ccccc2Cl)c(=O)c2cccn12,i,i,i,nt,nt,23%
CCc1ccc(NC(=O)Cn2c(=O)n(Cc3ccco3)c(=O)c3cccnc32)cc1,i,i,i,nt,nt,-4%
CCn1cc(C(=O)NCc2ccco2)c(=O)c2cc(S(=O)(=O)N3CCc4ccccc4C3)ccc21,i,23µM*,i,?,?,-22%
Oc1ccccc1/C=N/NC(=S)NC1CC2CC1C1C=CCC21 (stereo not drawn),?,?,21µM*,?,8.2µM*,-13%
COc1cc(C2N(c3ccccc3)CCN2c2ccccc2)ccc1OC(C)=O,i,i,i,10%,6%,39%
O=C1CCC2(CC1)NC(=O)N(c1ccccc1)N2,i,i,i,?,8.2µM*,-2%
CC(=O)N1CCc2cc(Br)cc(S(=O)(=O)CCC(=O)N3CCN(c4cccc(C)c4C)CC3)c21,?,i,i,nt,nt,-35%
CN1CCN(c2nn3c(=O)c4ccccc4nc3s2)CC1,nt,i,i,nt,nt,nt
Cc1ccc(NS(=O)(=O)c2ccc(OCC(=O)Nc3cccc([N+](=O)[O-])c3)c(C)c2)cc1,?,i,i,?,13µM*,?
SMILES,S2 tox,KB-3-1 tox,KB-V1 MDR tox,HT1080-NT tox,HT1080 IDH1KD tx,ATXN2 expr inh
CCOC(=O)c1oc2ccccc2c1NC(=O)Cc1cccs1,i,i,15µM*,1%,?,-7%
O=C(Nc1ccc2c(c1)OCO2)C1Cc2c(-c3ccc(Cl)cc3)ccnc2O1 (stereo not drawn),?,i,i,23µM*,?,?
CCOC(=O)Cc1csc(NC(=O)/C=C/c2ccc(Br)o2)n1,i,i,15µM*,-21%,-5%,nt
CCOc1ccc(-n2ccnc2SCC(=O)N2CCCc3ccccc32)cc1,i,i,12µM*,-5%,-5%,-12%
N#Cc1ccc(-c2cn(-c3ccccc3)c3[n+]2CCCS3)cc1,i,i,i,8%,6%,1%
CC(=O)Oc1ccc(-c2csnn2)cc1,i,i,i,9%,6%,1%
COC(=O)[C@@H]1CCCN1C(=O)c1c(OC)cc(=O)n2c1CCN(Cc1ccc(C)o1)CC2,i,nt,nt,nt,nt,nt
CC1c2cc3c(cc2CCN1C(=O)c1cccc(Cl)c1)OCCCO3 (stereo not drawn),i,?,5.8µM*,21µM*,?,nt
CCOC(=O)c1c(NC(=O)Cc2ccccc2)sc2c1CC(C)(C)NC2(C)C,?,i,i,-22%,-11%,-33%
O=C(C1CCOC1)N1CCOc2ccc(CN3CCC(Oc4cccnc4)CC3)cc2C1 (stereo not drawn),i,nt,nt,nt,nt,nt
O=c1cc(-c2ccccc2)[nH]c2ccc(F)cc12,i,1.2µM*,?,?,2.3µM*,5%
NC(=O)c1cc(S(=O)(=O)NCC2CCC(C(=O)Nc3ccc(Cl)cc3)CC2)cs1 (stereo not drawn),i,i,i,nt,nt,1%
Cc1ccc(C(=O)CSc2nc(C)cc(C)c2C(N)=O)cc1,i,i,16µM*,?,?,15%
CCOC(=O)Nc1cc2c(c(N)n1)N=C(c1ccccc1)CN2,?,0.18µM*,0.13µM*,0.46µM*,?,11%
